Shown are actives, neighbours in structure and some others; about 6.2% of the full set was active somewhere.
HT1080 IDH1KD tx = HT-1080 IDH1 knockdown cell toxicity (counter line). AID 686971. Potency, µM (highest dose often 46.1 µM), most hits filed as cytotoxic. 360,000 compounds, 2% hits. HT-1080 IDH1 knockdown viability, ATP luminescence, 48 h
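HT-1080-IDH1KD cells (IDH1 knocked down), 750/well in RPMI with 5% FBS, treated with compound 48 h at 37 degrees C. Viability by CellTiter-Glo luminescence, normalised to DMSO and no-cell wells; concentration-response curves classed.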
ATXN2 expr inh = inhibitors of ATXN2 expression | HEK-293 ATXN2-luciferase reporter, luminescence, 24 h | Potency, µM (top dose mostly 57 µM), usual class: inhibitors | 360,000 compounds, 0.72% hits | AID 1745845; note: nearly all actives have a fitted effect of over 55% in size
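ATXN2-luciferase reporter cells (luciferase flanked by upstream and downstream ATXN2 gene portions) were treated 24 h at 37 °C with compounds at up to 57 uM. SteadyGlo luminescence gave expression; GF-AFC fluorescence gave viability.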
KB-3-1 tox = kills parental KB-3-1 adenocarcinoma cells. 400,000 compounds, 1.4% hits. AID 1347075. Potency, µM (doses to about 46.1 µM), most hits filed as cytotoxic. KB-3-1 viability, CellTiter-Glo ATP luminescence, 72 h; note: nearly all actives have a fitted effect of over 60% in size
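Viability of parental KB-3-1 cells, measured by CellTiter-Glo luminescence, followed a 72 h incubation at 37 °C with pinned compounds in phenol-red-free DMEM containing 10% FBS.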
KB-V1 MDR tox = KB-V1 MDR subline cytotoxicity. KB-V1 MDR cells viability, CellTiter-Glo, 72 h. Potency, µM (series often up to 46.1 µM), hits mostly cytotoxic. 400,000 compounds, 3.4% hits. AID 1347076; note: nearly all actives have a fitted effect of over 60% in size
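Cytotoxicity toward P-gp-expressing KB-V1 cells was determined as loss of CellTiter-Glo luminescence after 72 h at 37 degrees C. Compounds were tested in quantitative HTS format across a concentration range, with curves fitted to normalized data.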
HT1080NT lethal = kills 2HG-producing HT-1080-NT fibrosarcoma cells; Potency, µM (series often up to 46.1 µM), usual class: cytotoxic; 360,000 compounds, 1.6% hits; HT-1080-NT fibrosarcoma viability, CellTiter-Glo ATP luminescence, 48 h; AID 686970;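 note: NT is the 2HG producing partner of a matched IDH1 knockdown line; nearly all actives have a fitted effect of over 55% in size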
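HT-1080-NT fibrosarcoma cells (2HG-overproducing), 750 cells/well in RPMI with 5% FBS, dosed after 2 h and incubated 48 h at 37C. CellTiter-Glo luminescence normalized to DMSO and no-cell wells; concentration-response curves fitted and classed.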
S2 tox = cell viability loss in ATXN counter-screen | S2 cells (HEK-293 line with an ATXN2-luciferase reporter) viability, CellTiter-Fluor protease fluorescence, 24 h | AID 651635 | 400,000 compounds, 0.49% hits | Potency, µM (titrated, usually from 56.7 µM), hits mostly cytotoxic; note: nearly all actives have a fitted effect of over 40% in size
Hits are given with their value; . = inactive; ? = inconclusive; / = no result shown; ! = a repeat was not active; [ ] = remark or other dose. Calls come from the whole dose curve; as a rule, active = well fitted curve in the direction sought with a large enough effect; inconclusive = small, poorly fitted or top-dose-only effect, or another doubt; inactive = no such curve, though single readings can be large; an effect the other way counts as inactive or inconclusive.

SMILES	HT1080 IDH1KD tx	ATXN2 expr inh	KB-3-1 tox	KB-V1 MDR tox	HT1080NT lethal	S2 tox
Cc1ccccc1C(=O)Nc1cccc(NC(=O)Cn2cnc3c(=O)n(C)c(=O)n(C)c32)c1	11µM	.	.	.	?	.
CC(C)C[C@H]1CNC(=S)N1C[C@H]1CCCN1C[C@H](CC(C)C)N1C[C@H](Cc2ccc(O)cc2)N(CC2CCCCC2)C1=S	21µM	?	?	16µM	18µM	/
COc1cc(C2c3cc4c(cc3OC(NNC(N)=S)C2C)OCO4)cc(OC)c1OC (centres undefined)	?	.	1µM	?	1.8µM	?
Cn1c(-c2ccc(F)cc2)cnc1NCc1ccc(F)cc1	.	.	.	.	.	.
CCCCNc1nc(Oc2ccc(OCCC)nn2)nc(N(C)C)n1	/	.	.	.	/	?
COC(=O)/C(=N/Nc1ccc(C)cc1)N1CCCc2ccccc21	.	.	.	?	.	.
O=C(Cn1nc(CNc2ccc(Cl)cc2)[n+]2c1CCCCC2)c1ccccc1	.	.	?	?	.	.
CCCCCCCCCCCCCCCC[N+](C)(C)CCN(Cc1ccc(OC)cc1)c1ncccn1	18.4µM	35.5µM!	?	.	16.4µM	25.1µM!
COc1cc(C(=O)N/N=C(\C)c2ccccn2)cc(OC)c1OC	?	.	6.51µM	7.31µM	?	.
CCCN1C(=O)/C(=C/c2ccc(C)s2)SC1=Nc1ccc(OC)cc1	.	.	.	?	.	.
Cn1c(SCc2ccc(Br)cc2)nc2c(c1=O)SCC2	.	.	21µM	21µM	.	.
COc1ccc(NC(=O)C#Cc2ccccc2)cc1OC	18.4µM	.	18.4µM	?	?	.
CC(Oc1ccccc1)C(=O)Nc1ccc(C(N)=O)cc1 (centres undefined)	.	.	.	.	.	.
Oc1ccc(-c2cc(-c3ccc(O)cc3)nc(-c3ccccc3)n2)cc1	?	.	.	.	11.6µM	.
COCCC(=O)N1CCc2ccc(NC(=O)c3ccc(C(F)(F)F)cc3)cc2C1	.	.	.	.	?	.
CC(=O)C1=CCC(c2ccccc2)N(S(=O)(=O)c2ccccc2)C1 (centres undefined)	.	.	.	.	.	.
COC(=O)c1[nH]c(C)c(/C(O)=C2\C(=O)C(=O)N(CCN(C)C)C2c2cccs2)c1C (centres undefined)	.	.	.	.	.	?
CC(=O)OCCNc1cc(Sc2nc3ccccc3[nH]2)c2nonc2c1[N+](=O)[O-]	18µM	.	?	.	.	?
O=C1c2cccc3c([N+](=O)[O-])ccc(c23)C(=O)N1Cc1cccnc1	12µM	.	?	.	8.2µM	/
O=C(NCCc1c[nH]c2ccccc12)C(=O)c1c[nH]c2ccccc12	?	/	?	.	?	?
CC(C)Oc1ccc(S(=O)(=O)N2CCOCC2)cc1NC(=O)c1cccc(S(=O)(=O)N2CCCC2)c1	.	.	.	18µM	.	.
C=CCC1(CC=C)CCCN1C(=O)c1cc(COc2ccccc2SC)on1	.	.	/	/	.	.
CCC1=Nc2cc(C(=O)NCC3CCCO3)ccc2Sc2ccc(Br)cc21 (centres undefined)	9.2µM	/	6.5µM	6.5µM	?	?
CCCC(=O)NC(c1ccc(C(C)C)cc1)c1ccc2cccnc2c1O (centres undefined)	?	?	5.2µM	?	.	.
COc1ccc(NC(=O)C2Cc3c(-c4ccccc4)ccnc3O2)cc1OC (centres undefined)	?	?	16.4µM	?	.	.
SMILES	HT1080 IDH1KD tx	ATXN2 expr inh	KB-3-1 tox	KB-V1 MDR tox	HT1080NT lethal	S2 tox
Cc1ccc(C(C)C)c(OCC(=O)Nc2cccc(-c3nc4ncccc4o3)c2)c1	/	?	.	?	/	20µM
CCc1cccc(C)c1NC(=O)CSc1nnc(-c2cc3cc(Br)ccc3o2)n1CC	.	.	?	21µM	.	.
CCOC(=O)C1C(C(=O)OCC)C1(c1ccccc1)c1ccccc1 (centres undefined)	.	.	.	10.3µM	.	.
COc1cc(C(=O)Nc2ccc(S(=O)(=O)N3CCc4ccccc43)cc2)cc(OC)c1OC	.	.	?	5.8µM	.	.
CCc1cccc(NC(=O)CN(c2ccc(C)cc2)S(=O)(=O)c2c(C)noc2C)c1	.	/	.	?	.	.
COc1ccc(/C=N/NC(=O)CCn2c3ccccc3c3ccccc32)cc1O	?	.	?	.	1.4µM	.
O=S(=O)(Nc1ccc(Cc2ccncc2)cc1)c1ccc(Br)s1	.	.	?	15µM	?	.
CSc1ccc(NC(=O)N2CCN(c3nc4ccccc4s3)CC2)cc1	.	.	?	2.6µM	.	?
Oc1ccc(Br)cc1-c1n[nH]c(=S)n1Cc1ccccc1	.	.	.	.	.	.
CCOc1ccc(-c2nnc3n2N=C(c2ccc(OC)cc2)CS3)cc1	.	.	.	.	.	.
O=C1c2ccccc2S(=O)(=O)N1Cc1nc2ccccc2s1	.	4µM	.	.	.	.
COc1ccccc1OCC(=O)NCCc1nc2ccccc2[nH]1	.	.	.	.	.	.
Cc1sc2nc(SCc3nnc(-c4cccs4)o3)n(C3CCCC3)c(=O)c2c1C	.	.	.	21µM	.	.
CCCC[C@@H](CN[C@H](C)CNC)NCC1CCC(C(C)(C)C)CC1 (some centres undefined)	18µM	35µM	?	?	?	32µM
CCOC(=O)c1ccccc1NC(=O)c1ccc(Cl)c(S(=O)(=O)N2CCOCC2)c1	.	.	.	7.31µM	.	.
Cc1cc(C(=O)CN2C(=O)C(=O)N(Cc3ccco3)C2=O)c(C)n1CCc1ccccc1	?	.	?	16µM	?	?
CC1CCCC(C)N1C(=O)COC(=O)CNC(=O)c1ccc(Cl)cc1Cl (centres undefined)	.	.	.	.	.	.
Clc1cccc(N2CCN(c3ncnc4c3nc3n4CCCCC3)CC2)c1	/	18µM	13µM	15µM	/	/
O=C(Nc1ccc(N2CCOCC2)nc1)c1ccc(C(F)(F)F)cc1	.	.	?	8.2µM	.	.
Cc1cc(C)cc(NC(=O)CCc2c(C)nc3nc(CNC(=O)c4cccc(F)c4)nn3c2C)c1	/	.	.	.	/	.
O=C(Nc1ccn(Cc2ccc(Cl)cc2)n1)c1ccc2c(c1)OCO2	.	.	.	.	.	.
CCCCCCCCCCCCCCCC[n+]1cccc(C(=O)N(CC)CC)c1	20.6µM!	31.6µM!	13µM!	.	?	31.6µM
COc1ccc(-c2cc(C(=O)NCc3ccc(F)cc3)[nH]n2)c(C)c1	.	.	.	.	.	?
COc1ccc(-c2cc(-c3ccc(OC)c(OC)c3)n[nH]2)c(O)c1	?	.	?	2.6µM	.	.
